CYP2C9 activ = CYP2C9 (human) activation. P11712. recombinant CYP2C9, luciferin-H conversion, luminescence; stronger effect = higher value; factor 1 = untreated enzyme, 0 = blocked. activation factor at 5 µM. 1.4% of 96,000 active. AID 1024;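 active means activation factor of 2 or more for CYP2C9 at a 5 µM dose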;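 further: 0 = sulfaphenazole-blocked wells and 1 = vehicle-only wells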
Target sequence (P11712 whole entry, looked up): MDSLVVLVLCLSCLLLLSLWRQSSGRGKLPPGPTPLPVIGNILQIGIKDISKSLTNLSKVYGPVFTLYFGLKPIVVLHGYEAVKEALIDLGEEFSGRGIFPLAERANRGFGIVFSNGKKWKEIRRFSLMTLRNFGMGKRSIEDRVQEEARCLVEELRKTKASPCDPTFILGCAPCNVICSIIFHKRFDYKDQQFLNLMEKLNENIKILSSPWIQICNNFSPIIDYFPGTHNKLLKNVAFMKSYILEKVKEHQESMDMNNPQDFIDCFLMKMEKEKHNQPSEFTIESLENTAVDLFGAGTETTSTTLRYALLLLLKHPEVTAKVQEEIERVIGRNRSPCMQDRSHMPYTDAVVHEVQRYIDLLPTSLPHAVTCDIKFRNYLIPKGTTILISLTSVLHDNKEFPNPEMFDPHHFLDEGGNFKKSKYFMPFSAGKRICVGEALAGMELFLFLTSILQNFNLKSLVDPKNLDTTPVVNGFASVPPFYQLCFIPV
CYP2C19 inh = human CYP2C19 inhibition | CYP2C19 Supersomes, luciferin-H EGE luminescence, 30 min | P33261 | AID 778 | inhibition, % at 5 µM | 21% of 96,000 active;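 active means CYP2C19 inhibition above a set limit at 5 µM in the primary screen, cut at about 50% in these data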;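 further: plate controls were negative control wells for no effect and 2.5 mM tranylcypromine positive control for full effect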
CYP2C19 act = increases human CYP2C19 enzyme activity. P33261. recombinant CYP2C19, luciferin-H EGE luminescence; stronger effect = higher value; 0 = fully inhibited enzyme, 1 = untreated enzyme. activation factor at 5 µM. 96,000 tested, under 10 active;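 active means activation factor of at least 2 at 5 µM in the primary screen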;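 further: 0 = wells with 2.5 mM tranylcypromine and 1 = vehicle-only wells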
CYP2C9 inh = inhibitors of human CYP2C9. P11712. CYP2C9 Supersomes, luciferin-H conversion, luminescence. inhibition, % at 5 µM. 20% of 96,000 active. AID 777;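 active means blocking of liver enzyme CYP2C9 beyond about 50% at 5 µM, limit read from the data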
PostGolgi ctrl = inhibits growth of the yeast control strain; inhibition, % at 10 µM; 5% of 98,000 active; efflux-deficient yeast background strain, growth absorbance A615, 16 h
PostGolgi yeast = growth inhibition of a yeast mutant, post-Golgi transport screen. AID 739. post-Golgi transport phenotypic cell assay. inhibition, % at 10 µM. 0.9% of 98,000 active;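 further: yeast cells grown in 1536-well plates; yeast grown about 18 h at 30C before absorbance read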
Active calls of the source: *; . = not tested or not shown. Most compounds without a hit are left out; they make up all but 32% or so of the library. Unless noted, no stated cut-off is given here; in the data, active means inhibition above about 30%; inactive means the rest.

SMILES | CYP2C9 activ | CYP2C19 inh | CYP2C19 act | CYP2C9 inh | PostGolgi ctrl | PostGolgi yeast
CCC(=O)NCCn1ccc2ccccc21 | 0.9 | 2 | 1 | 7 | 2 | 12
Cc1cccc(-n2ccnc2SCC(=O)Nc2nnc(C)s2)c1 | 1.4 | -7 | 1.1 | -38 | 4 | 11
CCOc1cccc(NC(=O)C2CC(=O)NC(=Nc3ccccc3)S2)c1 (centres undefined) | 0.4 | 19 | 0.8 | 62* | -1 | -2
COc1ccc(S(=O)(=O)Nc2cc(C)ccc2OC)cc1C | 0.2 | 100* | 0 | 80* | 27 | -8
O=C(Cn1cnc2ccccc21)NC(c1ccccc1)c1ccccc1 | 0.9 | 4 | 1 | 5 | 12 | 0
C=CCC1CCCCC12NC(=O)NC2=O (centres undefined) | 1.2 | -7 | 1.1 | -17 | -7 | 5
c1ccc(CSc2ncccn2)cc1 | 1.1 | -5 | 1 | -11 | 6 | 5
NC(=O)c1ccsc1NC(=O)COc1ccccc1 | 0.4 | 44 | 0.6 | 65* | 1 | 22
Cn1c(SCc2cnc(-c3ccccc3)s2)nnc1C1COc2ccccc2O1 (centres undefined) | 0.5 | 90* | 0.1 | 49 | 13 | 1
Cc1cc(C(=O)N2CCN(c3ccccc3)CC2)c(C)o1 | 1 | 38 | 0.6 | -5 | 2 | 0
Cn1c(=O)n(CCc2ccccc2)c(=O)c2c1ncn2Cc1ccccc1 | 0.7 | 33 | 0.7 | 26 | 38* | -5
C=CCNc1nc2ccccc2nc1NS(=O)(=O)c1cccs1 | 0.1 | -2 | 1 | 93* | 3 | -6
CCc1ccc2c(CN3CCN(S(=O)(=O)c4ccc5c(c4)OCCO5)CC3)cc(=O)oc2c1 | 0.5 | 46 | 0.5 | 53* | 33* | 5
COc1ccccc1CNC(=O)CCS(=O)(=O)c1ccc2c(c1)CCCN2C(C)=O | 1.2 | 4 | 1 | -20 | 0 | -3
c1ccc(CCn2nnnc2C(c2cccs2)N2CCN(Cc3ccc4c(c3)OCO4)CC2)cc1 (centres undefined) | 0.5 | 56* | 0.4 | 52* | 1 | -2
CC1(C)CC(OC(=O)c2ccco2)CC(C)(C)N1O | 0.8 | 7 | 0.9 | 19 | 1 | 8
O=C(NCCCn1ccnc1)C(Cc1ccccc1)N1C(=O)c2ccccc2C1=O (centres undefined) | 0.4 | 64* | 0.4 | 62* | 4 | 22
Cc1cc(Cl)c(S(=O)(=O)N2CCN(c3ccc(F)cc3)CC2)cc1OCC(N)=O | 0.9 | 0 | 1 | 13 | -5 | -2
Cc1cccc(NC(=O)CSc2nc3ccccc3o2)c1 | 1.1 | 69* | 0.3 | -15 | 5 | 1
O=C(COC(=O)c1ccccc1Nc1ccccc1)NCc1ccco1 | 0.7 | 39 | 0.6 | 27 | 32* | -5
CC(C)n1c(SCc2cc(=O)[nH]c3ccccc23)nc2c1c(=O)n(C)c(=O)n2C | 0.6 | 6 | 0.9 | 38 | . | .
N/C(=N\OC(=O)c1cc(Cl)ccc1Cl)c1cccnc1 | 0.7 | 72* | 0.3 | 34 | 20 | 4
COc1ccc(C(=O)CC(Nc2ccc([N+](=O)[O-])cc2)c2ccc(OC)cc2)cc1 (centres undefined) | 0.3 | 43 | 0.6 | 68* | 18 | 2
COc1cccc(NC(=O)c2cccc(OC)c2OC)c1 | 1.7 | 81* | 0.2 | -73 | 48* | -9
c1cc(CNc2ccc(N3CCOCC3)cc2)ccn1 | 0.7 | 24 | 0.8 | 31 | -8 | -5
SMILES | CYP2C9 activ | CYP2C19 inh | CYP2C19 act | CYP2C9 inh | PostGolgi ctrl | PostGolgi yeast
CSc1nc2nc(C(F)(F)F)cc(-c3ccccc3)n2n1 | 0.4 | 27 | 0.7 | 62* | -7 | -1
Cc1ccc(S(=O)(=O)NCC(=O)N2CCOCC2)cc1 | 0.7 | 27 | 0.7 | 31 | -1 | 6
Cc1cc(C)cc(Oc2cc(NC(=O)c3cn(C)nc3C)cc([N+](=O)[O-])c2)c1 | 0.5 | 24 | 0.8 | 48 | -3 | 6
Cc1ccc(C(=O)NCCCn2ccnc2)o1 | 0.7 | 72* | 0.3 | 28 | -3 | -3
CC(C)(C)NC(=O)CCC1COc2ccccc2O1 (centres undefined) | 0.8 | 33 | 0.7 | 21 | 7 | -1
Cc1nn(-c2ccccc2)c2c1C(c1ccc(O)c(O)c1)N1C(=N2)C(Nc2ccccc2)=Nc2ccccc21 (centres undefined) | 0.6 | 23 | 0.8 | 42 | 51* | -5
Cc1cc(N2CCC(C(=O)NCC3CC3)CC2)nc(-c2ccccc2)n1 | 0.4 | 73* | 0.3 | 62* | 5 | -5
Nc1cc(=O)[nH]c(SCC(=O)N2CCc3ccccc3C2)n1 | 1.3 | -21 | 1.2 | -30 | 13 | 7
CCn1c(SCC(=O)Nc2ccc(C(C)=O)cc2)nc2nc3c(cc2c1=O)CCCC3 | 0.3 | 42 | 0.6 | 68* | 11 | -1
CCOc1cc(NC(=S)NCC2CCCO2)c(OCC)cc1NC(=O)c1ccccc1 (centres undefined) | 0.7 | 16 | 0.8 | 27 | -3 | 19
O=C(c1ccccc1Cl)N1CCC(c2nc3c(nnn3Cc3ccco3)c(=O)[nH]2)CC1 | . | . | . | . | 15 | 2
Cc1nc(Cl)c(C#N)cc1-c1ccccc1 | 0.8 | 86* | 0.1 | 20 | 6 | 6
O=C(c1ccc(COc2ccccc2Cl)o1)N1CCCC1 | 0.5 | 30 | 0.7 | 46 | 26 | 22
O=C(Nc1ccccc1OC(F)F)c1ccc(Br)o1 | 0.8 | 49 | 0.5 | 20 | 11 | 7
O=c1[nH]c(SCc2cccc(Cl)c2)nc2c1CCCC2 | 0.6 | 11 | 0.9 | 36 | 34* | 0
CC(C)Cc1nc2oc3c(N4CCN(CCO)CC4)ncnc3c2c2c1CCCC2 | 0.3 | 60* | 0.4 | 67* | 15 | 2
O=C(O)CCC(=O)Nc1ccc(F)cc1 | 0.5 | 34 | 0.7 | 48 | 4 | 11
CC(=O)c1ccc2cccc3c2c1N=CN3C | 1.3 | 12 | 0.9 | -34 | 18 | 7
Cc1ccc(N(CC(=O)NCc2ccccc2Cl)S(=O)(=O)c2cccs2)cc1 | 0.3 | 64* | 0.4 | 65* | 19 | 0
NC(=O)C1C(c2ccccc2)=C1c1ccccc1 | 1.1 | 7 | 0.9 | -5 | 3 | 15
O=C(Nc1ccccc1C(=O)OCC(=O)N1CCc2ccccc2C1)c1ccco1 | 0.1 | 65* | 0.3 | 87* | 32* | 1
CCOC(=O)c1sc(/N=C/N(C)C)c(C(=O)OCC)c1C | 0.7 | 19 | 0.8 | 30 | -2 | 0

Source: PubChem BioAssay
